In ChEMBL document CHEMBL1157539, “Thousands of chemical starting points for antimalarial lead identification” (Nature, 2010):

Each molecule was assayed on HepG2 (assay: GSK_TCMDC: Percent inhibition of human HepG2 cell line. Test compounds present at 10uM.).
Format: functional
For `Cl.c1ccc(-c2ccc3c(Nc4ccc5[nH]ncc5c4)ccnc3c2)nc1`, the Inhibition was 99%. With `O=C(O)C(F)(F)F.O=C1CCCN1CCCNCc1cccc(-c2ccc(-c3nc4cc(C(F)(F)F)ccc4[nH]3)s2)c1` the Inhibition was 19%. Work on `COc1ccc(CNCc2cccc(-c3csc(-c4nc5ccccc5[nH]4)c3)c2)cc1.O=C(O)C(F)(F)F` yielded an Inhibition of 17%. Work on `O=C(O)C(F)(F)F.O=[N+]([O-])c1cccc(CNCC2CCN(CC3CCCCC3)CC2)c1` yielded an Inhibition of 11%. For `O=S(=O)(c1ccc(Cl)cc1Cl)N1CCCCC(c2ccc(C(F)(F)F)cc2)=N1`, the Inhibition was 10%. `O=C(C=Cc1ccc(Cl)c(Cl)c1)NCCCCCN1CCCC(CCCNS(=O)(=O)c2ccc(Br)cc2)C1` (stereo not given) was tested, and the Inhibition was 43%. `O=C(CCOc1ccccc1)NCC1CCCO1` (stereo not given) was tested, and the Inhibition was 0%. For `Cn1cncc1CCCN(Cc1ccc(-c2ccc(C(F)(F)F)cc2)cc1)C(=O)Cn1c(CCc2cccc(F)c2F)cc(=O)c2cccnc21`, the Inhibition was 17%. `Cc1ccoc1C(=O)Nc1ccc(-c2cccc(-c3nc4cccc(C)c4[nH]3)c2)cc1` was tested, and the Inhibition was 15%. `COc1ccc(-c2cccc(NC(=O)c3ccc(F)cc3)c2)cc1CNC(C)C.O=C(O)C(F)(F)F` showed an Inhibition of 32%. For `CC(C)Cn1ncc2c3c(N)nc(N)nc3ccc21`, the Inhibition was 63%. With `CCCCCCN1CCC(NCc2ccc(Cl)cc2)CC1.O=C(O)C(F)(F)F` the Inhibition was 19%. Work on `Cn1cncc1CCN(Cc1ccc(-c2ccc(C(F)(F)F)cc2)cc1)C(=O)Cn1c(CCc2cccc(F)c2F)cc(=O)c2cccnc21` yielded an Inhibition of 44%. Work on `Cl.Nc1c(C(=O)NCCCCN2CCN(c3nsc4ccccc34)CC2)sc2ccccc12` yielded an Inhibition of 26%. `C=CCn1c(Sc2ccc(C#N)c([N+](=O)[O-])c2)nnc1-c1ccc(Cl)cc1` gave an Inhibition of 13%. `O=C(CC1CCCC1)N(Cc1ccc(-c2ccc(CNC3Cc4ccccc4C3)cc2)cc1)CC1CCCCN1.O=C(O)C(F)(F)F` (stereo not given) was tested, and the Inhibition was 41%. `COc1ccc(-c2ccc(CNCc3ccc(F)cc3)cc2)cc1S(=O)(=O)NCCN1CCCC1.O=C(O)C(F)(F)F` was tested, and the Inhibition was 24%. `Cc1ccc(N2CCN(C(=O)c3cccc(-c4cncc5nc(-c6ccco6)n(C)c45)c3)CC2)nc1` was tested, and the Inhibition was 0%. `CCCN(Cc1ccc(OCC)cc1)Cc1cc(=O)c2cc(Cl)ccc2[nH]1` gave an Inhibition of 47%. Work on `O=CO.O=S1(=O)NCc2ccc(Nc3nccc(Nc4ccc5c(cnn5Cc5ccccc5)c4)n3)cc21` yielded an Inhibition of 0%. `Cc1cc(Nc2ncc(C#N)c(Nc3ccccc3C(N)=O)n2)ccc1N1CCN(C)CC1.Cl` gave an Inhibition of 99%. With `O=C(NCCN1CCOCC1)c1csc(C2CCCN(C(=O)c3ccc(O)c(-c4cc(Cl)cc(Cl)c4)c3)C2)n1` (stereo not given) the Inhibition was 12%. Work on `CC(C)N(Cc1cnc2nc(N)nc(N)c2n1)c1ccc(Cl)c(Cl)c1` yielded an Inhibition of 63%. With `CCN(CC)/C(=N/C(=N)Nc1ccc(Br)cc1)NCCCCCCN/C(=N\C(=N)Nc1ccc(Br)cc1)N(CC)CC` the Inhibition was 0%. Work on `COc1ccc(-c2cccc(NC(=O)c3ccc(Cl)cc3)c2)cc1CN1CCCN(C)CC1.O=C(O)C(F)(F)F` yielded an Inhibition of 29%. For `Nc1c2ccccc2nc2cc(Cl)ccc12`, the Inhibition was 24%. For `COc1ccc(CNCc2cccc(-c3cccc(-c4nc5cccc(C)c5[nH]4)c3)c2)cc1.O=C(O)C(F)(F)F`, the Inhibition was 31%. `COc1ccc(-n2nc(C)c3c2NC(=O)CC3c2ccccc2OCc2ccc(F)cc2)cc1` (stereo not given) gave an Inhibition of 53%. `COc1ccc(CCNC(=O)c2ccccc2O)cc1-c1ccc(C(C)(C)C)cc1` gave an Inhibition of 25%. For `Cc1sc(NC(=O)Cc2cccc(C(F)(F)F)c2)nc1-c1cccc(Cl)c1`, the Inhibition was 15%. In the case of `CN(c1ccc(NC(=O)Nc2cc(C(C)(C)C)on2)cc1)c1ccnc(NCCOC(=O)Nc2cc(C(C)(C)C)on2)n1.O=C(O)C(F)(F)F`, the Inhibition is reported as 59%. `Cl.Oc1cc(-c2nc(C3(CNCc4ccc(Cl)cc4)CCCCC3)[nH]c2-c2ccncc2)ccc1Cl` was tested, and the Inhibition was 35%. `O=C(NC1CCCCN(Cc2ccc3c(c2)OCCO3)C1)c1cc(-c2ccccc2F)cs1.O=C(O)C(F)(F)F` (stereo not given) showed an Inhibition of 8%. `Cc1cc(N/N=C/c2cccc([N+](=O)[O-])c2)c2ccc(F)cc2n1` gave an Inhibition of 0%. `O=C(Nc1cccc(-c2cccc(-c3nc4cc(C(F)(F)F)ccc4[nH]3)c2)c1)c1cccnc1Cl` gave an Inhibition of 56%. With `Cc1ccc(Cn2ncc(N3CC(C)NC(C)C3)c(Cl)c2=O)cc1NC(=O)Nc1ccc(-c2ccccc2)cc1.O=C(O)C(F)(F)F` (stereo not given) the Inhibition was 51%. Molecule `Cc1cccc2nc(-c3cccc(-c4ccc(CN5CCCC5CN)cc4)c3)[nH]c12.O=C(O)C(F)(F)F` (stereo not given) has an Inhibition of 19%. `CCNc1cc(C(=O)N[C@@H](Cc2ccccc2)[C@H](O)CNC(C)(C)Cc2cccc(Cl)c2)cc(N2CCCCS2(=O)=O)c1.Cl` gave an Inhibition of 17%. `Clc1ccc(-c2cc(-c3csc(NCCN4CCCCC4)n3)on2)cc1` was tested, and the Inhibition was 81%. For `COCCCNC(=N)c1ccc(NC(=O)c2ccc(C(=O)Nc3ccc(C(=N)NCCCOC)cc3)cc2)cc1.Cl`, the Inhibition was 33%.
